Data reported in PubChem BioAssay (NCI).
Where “and” joins values, the source holds several entries; their conditions need not be identical. Equal values may be shown once. About 83,000 compounds went through this panel and 20% of them were active in at least one assay; those are over-represented in the sample as a whole.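 Percent growth is the endpoint: 0 to 100 indicates growth inhibition (40 means 60% inhibition), 0 means no net growth, and negative values indicate cell death.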 Calls of active or inactive are those of the source. The calls were made as follows: active = growth percent below 10; inactive = the rest.

These compounds were tested on SR leukemia (assay: NCI-60 one-dose screen, 48 h (100 = growth as untreated, 0 = no growth, -100 = all killed)). Details: 10 µM unless noted.
With `CN(C)C(=O)c1cc2cnc(Nc3ccc(-c4csc5c(=S)cc(N6CCOCC6)oc45)cc3)nc2n1C1CCCC1` the growth was -3.12% (active).
With `CN1CCN(c2ccc(/C=C/C(=O)c3ccc(O)cc3)cc2)CC1` the growth was 101% (inactive).
`CCCCC(NC(=O)CN1C(=O)/C(=C/C(C)=C/c2ccccc2)SC1=S)C(=O)O` (stereo unspecified) was tested, and the growth was 115% (inactive).
With `CC1(Cc2ccccc2)CC2=C(C(=O)O1)C(c1ccccc1)NC(=O)N2` (stereo unspecified) the growth was 76.6% (inactive).
In the case of `COc1ccc(-c2nc(Cl)c3c(C)nn(-c4ccc(F)cc4)c3n2)cc1`, the growth is reported as 103% (inactive).
`CCCCn1c(C(=O)c2c[nH]c3ccccc23)n[nH]c1=S` was tested, and the growth was 91.7% (inactive).
With `COc1ccc(/C=C2\COc3ccc(O)c(O)c3C2=O)c(OC)c1OC` the growth was 9.47% (active).
`C=C(CN1CC=CCC1)[C@@H]1CC[C@]2(COC(C)=O)CC[C@]3(C)[C@H](CC[C@@H]4[C@@]5(C)CC[C@H](O)C(C)(C)[C@@H]5CC[C@]43C)[C@@H]12` was tested, and the growth was 90.4% (inactive).
In the case of `O=[N+]([O-])c1ccc(S(=O)Cc2ccccc2)c([N+](=O)[O-])c1` (stereo unspecified), the growth is reported as 1.64% (active) and -8.84% (active).
For `O=C(Cn1cc(CN2CCN(c3ccnc4cc(Cl)ccc34)CC2)nn1)Nc1cccc([N+](=O)[O-])c1`, the growth was 33% (inactive).
In the case of `Nc1n[nH]c2cccc(C#Cc3cccc(NC(=O)c4ccc(N5CCOCC5)c(C(F)(F)F)c4)c3)c12`, the growth is reported as 12.6% (inactive).
For `COC1=CC(=O)C(OC)=C(O)C1=O`, the growth was 107% (inactive).
`CONC1=Nc2cc(NC(N)=NCc3ccccc3)c(N(C)C3CCCCC3)cc2OC1` was tested, and the growth was -12.1% (active).
In the case of `Cc1ccc(NC(=O)c2ccc(CN3CCN(C)CC3)cc2)cc1Nc1nccc(-c2cccnc2)n1`, the growth is reported as 85.4% (inactive) and -22.5% (active).
For `Fc1ccc(NC(c2ccc(F)cc2)C2CCN(CCCCc3ccccc3)CC2)cc1` (stereo unspecified), the growth was -40.5% (active).
With `COc1ccc2c(O)c(/C=C3\N=Nc4nc(C)ccc43)oc2c1CC1CCNCC1` the growth was -27.5% (active).
For `COc1ccc(C(=O)N/N=C/c2ccc(O)cc2O)cc1Nc1ccnc(C(F)(F)F)c1`, the growth was 35.3% (inactive).
`COc1ccc(-c2cc(-c3cc(OC)c(OC)c(OC)c3)c(C#N)c(=O)n2CCCCC(=O)O)cc1` was tested, and the growth was 72.6% (inactive).
`COc1cc(-c2[nH]ncc2Nc2ccc(Cl)cc2)cc(OC)c1OC` was tested, and the growth was 67.7% (inactive).
For `Nc1ccc(S(=O)(=O)c2ccc(N)cc2)cc1`, the growth was 99.7% (inactive) and 121% (inactive).
`C/C(=C(\c1ccc(OCCN2CCOCC2)cc1)c1ccc(OC(=O)C2CCCCC2)cc1)c1ccc(Cl)cc1` was tested, and the growth was 94.2% (inactive).
With `CCN(CC)CCOc1ccc(/C(=C(\Cl)c2ccccc2)c2ccccc2)cc1` the growth was 17.4% (inactive) and 85.1% (inactive).
`CSc1nnc(-c2cc3c([nH]c4ccccc43)c(-c3cccc(O)c3)n2)n1-c1ccc(C)cc1` was tested, and the growth was 5.99% (active).
In the case of `COc1ccc(/C(C)=C(\c2ccc(OCCN3CCCCCC3)cc2)c2ccc(OC(=O)C3CCCCC3)cc2)cc1`, the growth is reported as -20.1% (active).
With `N=C1/C(=C2\NC3C=CC=CC3S2)C(c2ccc(Cl)cc2)C2C(=O)N(c3ccccc3)C(=S)N12` (stereo unspecified) the growth was 105% (inactive).
In the case of `Nc1nc(Nc2cccnc2)sc1C(=O)c1ccccc1F`, the growth is reported as 19.1% (inactive).
`COCCOc1cc2ncnc(N3CCN(S(=O)(=O)c4ccccc4Cl)CC3)c2cc1OCCOC` was tested, and the growth was 22% (inactive).
For `O=C1/C(=C/c2ccc(F)c(F)c2)CN(C(=O)C(Cl)Cl)C/C1=C\c1ccc(F)c(F)c1`, the growth was -21.2% (active).
In the case of `O=C([C@H]1C[C@H]1c1ccc(S(F)(F)(F)(F)F)cc1)N1CCN(c2cc(Cl)ccc2C(F)(F)F)CC1`, the growth is reported as 88.1% (inactive).
`O=C(NNc1ccccc1)c1ncc[nH]1` was tested, and the growth was 104% (inactive).
With `COc1cccc(C2C(C#N)=C(N)Oc3cc(OCCCCCC[P+](c4ccccc4)(c4ccccc4)c4ccccc4)ccc32)c1` (stereo unspecified) the growth was -48.8% (active).
`CCOC(=O)N(O)c1ccc(/C=C/c2ccccc2)cc1` was tested, and the growth was 66.7% (inactive).
With `CN(C)CCN1C(=O)c2c(c3c4ccccc4n4c3c3c2c2ccccc2n3C2CC(O)C(O)C4(C)O2)C1=O` (stereo unspecified) the growth was 5.57% (active).
`O=C(CCCOc1ccc(Br)cc1)Nc1ncc(Cc2ccc(F)cc2)s1` was tested, and the growth was 22.6% (inactive).
`COc1cc(NC2CCCCC2O)c2nc(-c3ccc(Cl)cc3)ccc2c1` (stereo unspecified) was tested, and the growth was -4.63% (active).
For `O=C(O)C1C2CCC1C(O)C2` (stereo unspecified), the growth was 96.2% (inactive) and 88.2% (inactive).
For `C=C1CC[C@@H]2[C@](C)(COC(C)=O)[C@H](OC(C)=O)CC[C@@]2(C)[C@@H]1CC(Nc1ccc(S(=O)(=O)Nc2nccs2)cc1)C1=CCOC1=O` (stereo partly specified), the growth was -5.84% (active).
With `Nc1nc(Nc2ccc(F)cc2)nn1C(=O)c1cc(Cl)ccc1Cl` the growth was 37.5% (inactive).

What follows are compounds tested on RPMI-8226 leukemia in the same assay as above. Details: 10 µM unless noted.
For `CN(C)C(=O)c1cc2cnc(Nc3ccc(-c4csc5c(=S)cc(N6CCOCC6)oc45)cc3)nc2n1C1CCCC1`, the growth was -35.9% (active).
With `CN1CCN(c2ccc(/C=C/C(=O)c3ccc(O)cc3)cc2)CC1` the growth was 102% (inactive).
In the case of `CCCCC(NC(=O)CN1C(=O)/C(=C/C(C)=C/c2ccccc2)SC1=S)C(=O)O` (stereo unspecified), the growth is reported as 115% (inactive).
With `CC1(Cc2ccccc2)CC2=C(C(=O)O1)C(c1ccccc1)NC(=O)N2` (stereo unspecified) the growth was 94% (inactive).
For `COc1ccc(-c2nc(Cl)c3c(C)nn(-c4ccc(F)cc4)c3n2)cc1`, the growth was 102% (inactive).
`CCCCn1c(C(=O)c2c[nH]c3ccccc23)n[nH]c1=S` was tested, and the growth was 78.7% (inactive).
With `COc1ccc(/C=C2\COc3ccc(O)c(O)c3C2=O)c(OC)c1OC` the growth was -23.6% (active).
With `C=C(CN1CC=CCC1)[C@@H]1CC[C@]2(COC(C)=O)CC[C@]3(C)[C@H](CC[C@@H]4[C@@]5(C)CC[C@H](O)C(C)(C)[C@@H]5CC[C@]43C)[C@@H]12` the growth was 84.2% (inactive).
With `O=[N+]([O-])c1ccc(S(=O)Cc2ccccc2)c([N+](=O)[O-])c1` (stereo unspecified) the growth was 72.8% (inactive) and 27.5% (inactive).
In the case of `O=C(Cn1cc(CN2CCN(c3ccnc4cc(Cl)ccc34)CC2)nn1)Nc1cccc([N+](=O)[O-])c1`, the growth is reported as 57.6% (inactive).
In the case of `Nc1n[nH]c2cccc(C#Cc3cccc(NC(=O)c4ccc(N5CCOCC5)c(C(F)(F)F)c4)c3)c12`, the growth is reported as -0.476% (active).
For `COC1=CC(=O)C(OC)=C(O)C1=O`, the growth was 110% (inactive).
In the case of `CONC1=Nc2cc(NC(N)=NCc3ccccc3)c(N(C)C3CCCCC3)cc2OC1`, the growth is reported as 38.5% (inactive).
With `Cc1ccc(NC(=O)c2ccc(CN3CCN(C)CC3)cc2)cc1Nc1nccc(-c2cccnc2)n1` the growth was 87.4% (inactive) and 38.3% (inactive).
For `Fc1ccc(NC(c2ccc(F)cc2)C2CCN(CCCCc3ccccc3)CC2)cc1` (stereo unspecified), the growth was -17.6% (active).
In the case of `COc1ccc2c(O)c(/C=C3\N=Nc4nc(C)ccc43)oc2c1CC1CCNCC1`, the growth is reported as 96.7% (inactive).
For `COc1ccc(C(=O)N/N=C/c2ccc(O)cc2O)cc1Nc1ccnc(C(F)(F)F)c1`, the growth was 41.7% (inactive).
For `COc1ccc(-c2cc(-c3cc(OC)c(OC)c(OC)c3)c(C#N)c(=O)n2CCCCC(=O)O)cc1`, the growth was 84.3% (inactive).
For `COc1cc(-c2[nH]ncc2Nc2ccc(Cl)cc2)cc(OC)c1OC`, the growth was 21.1% (inactive).
With `Nc1ccc(S(=O)(=O)c2ccc(N)cc2)cc1` the growth was 96.7% (inactive) and 85.4% (inactive).
`C/C(=C(\c1ccc(OCCN2CCOCC2)cc1)c1ccc(OC(=O)C2CCCCC2)cc1)c1ccc(Cl)cc1` was tested, and the growth was 44.8% (inactive).
For `CCN(CC)CCOc1ccc(/C(=C(\Cl)c2ccccc2)c2ccccc2)cc1`, the growth was -21.2% (active) and 88.8% (inactive).
In the case of `CSc1nnc(-c2cc3c([nH]c4ccccc43)c(-c3cccc(O)c3)n2)n1-c1ccc(C)cc1`, the growth is reported as 19.3% (inactive).
`COc1ccc(/C(C)=C(\c2ccc(OCCN3CCCCCC3)cc2)c2ccc(OC(=O)C3CCCCC3)cc2)cc1` was tested, and the growth was -55.1% (active).
With `N=C1/C(=C2\NC3C=CC=CC3S2)C(c2ccc(Cl)cc2)C2C(=O)N(c3ccccc3)C(=S)N12` (stereo unspecified) the growth was 103% (inactive).
For `Nc1nc(Nc2cccnc2)sc1C(=O)c1ccccc1F`, the growth was 17.7% (inactive).
With `COCCOc1cc2ncnc(N3CCN(S(=O)(=O)c4ccccc4Cl)CC3)c2cc1OCCOC` the growth was 82.5% (inactive).
In the case of `O=C1/C(=C/c2ccc(F)c(F)c2)CN(C(=O)C(Cl)Cl)C/C1=C\c1ccc(F)c(F)c1`, the growth is reported as -31.4% (active).
`O=C([C@H]1C[C@H]1c1ccc(S(F)(F)(F)(F)F)cc1)N1CCN(c2cc(Cl)ccc2C(F)(F)F)CC1` was tested, and the growth was 75.8% (inactive).
In the case of `O=C(NNc1ccccc1)c1ncc[nH]1`, the growth is reported as 53.5% (inactive).
In the case of `COc1cccc(C2C(C#N)=C(N)Oc3cc(OCCCCCC[P+](c4ccccc4)(c4ccccc4)c4ccccc4)ccc32)c1` (stereo unspecified), the growth is reported as -36.4% (active).
`CCOC(=O)N(O)c1ccc(/C=C/c2ccccc2)cc1` was tested, and the growth was 62.2% (inactive) and 49.3% (inactive).
`CN(C)CCN1C(=O)c2c(c3c4ccccc4n4c3c3c2c2ccccc2n3C2CC(O)C(O)C4(C)O2)C1=O` (stereo unspecified) was tested, and the growth was 18.5% (inactive).
In the case of `O=C(CCCOc1ccc(Br)cc1)Nc1ncc(Cc2ccc(F)cc2)s1`, the growth is reported as 77.6% (inactive).
With `COc1cc(NC2CCCCC2O)c2nc(-c3ccc(Cl)cc3)ccc2c1` (stereo unspecified) the growth was 58.3% (inactive) and 34.2% (inactive).
In the case of `O=C(O)C1C2CCC1C(O)C2` (stereo unspecified), the growth is reported as 104% (inactive) and 90.5% (inactive).
With `C=C1CC[C@@H]2[C@](C)(COC(C)=O)[C@H](OC(C)=O)CC[C@@]2(C)[C@@H]1CC(Nc1ccc(S(=O)(=O)Nc2nccs2)cc1)C1=CCOC1=O` (stereo partly specified) the growth was -13.3% (active).
For `Nc1nc(Nc2ccc(F)cc2)nn1C(=O)c1cc(Cl)ccc1Cl`, the growth was 97.1% (inactive).
